PubChem BioAssay (NCATS)
Results filed as inconclusive are left out. A call without a number means that no potency is given here. Active and inactive are the calls of the source. The call rests on the fitted dose curve; in most records, active means well fitted activation curve with a large enough effect; inconclusive means small, poorly fitted or top-dose-only effect; inactive means flat fitted curve, though single readings scatter.
Potency means the concentration at half of the fitted maximal effect.

Each compound was assayed against Cellular tumor antigen p53 (Homo sapiens) (UniProt P04637) (assay: Primary qHTS for small molecule compounds that upregulate eGFP-tagged delta133p53alpha (in C-terminal) cells. (AID 2060324)). Settings: NCI-H358 delta133p53alpha-eGFP (C-terminal tag), GFP fluorescence imaging, 24 h; series mostly up to 57.5 µM.
Chain of Cellular tumor antigen p53 (Homo sapiens) (P04637 whole entry, looked up): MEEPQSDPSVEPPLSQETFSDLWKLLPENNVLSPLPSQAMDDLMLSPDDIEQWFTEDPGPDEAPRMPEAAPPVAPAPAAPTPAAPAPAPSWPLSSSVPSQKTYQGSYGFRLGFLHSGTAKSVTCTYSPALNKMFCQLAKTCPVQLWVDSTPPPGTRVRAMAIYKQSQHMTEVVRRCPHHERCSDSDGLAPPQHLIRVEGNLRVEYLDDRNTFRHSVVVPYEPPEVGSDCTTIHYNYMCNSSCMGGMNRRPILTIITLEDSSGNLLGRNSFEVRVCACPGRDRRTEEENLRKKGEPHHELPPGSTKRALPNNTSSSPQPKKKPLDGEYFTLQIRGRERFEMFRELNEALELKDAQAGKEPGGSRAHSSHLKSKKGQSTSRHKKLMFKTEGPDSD
Description: Assay Development and Screening Technology
National Center for Advancing Translational Sciences (NCATS),
National Institute of Health (NIH), Rockville, Maryland
Cellular senescence (CS) is one of the hallmarks of aging and age-related diseases. Senescent cells are characterized by an irreversible growth arrest, an increase in senescence-associated beta-galactosidase (SA-beta-gal) activity and p16INK4a expression, an activation of the DNA damage response pathways, and the emergence of a senescence-associated secretory phenotype (SASP).
Delta133p53alpha, a human/primate-specific p53 protein isoform, delays or inhibits the induction of CS and SASP in various types of human cells, including progeria-derived fibroblasts, primary normal astrocytes, and CD8+ T lymphocytes. Induction of delta133p53alpha with small molecule compounds may provide therapeutic opportunities for inhibition of senescence/SASP-associated pathologies in progeria syndromes, astrocyte-mediated neuroprotection in neurodegenerative diseases, and possibly prevention and treatment of a wider range of senescence- and aging-associated diseases.
Here we report the development and validation of a cell-based quantitative high throughput screening (qHTS) assay in 1,536-well format. This qHTS assay uses the NCI-H358 cell line with doxycycline-inducible expression of enhanced green fluorescent protein (eGFP)-tagged delta133p53alpha, which allows efficient and highly quantitative measurement of the protein levels.
PROTOCOL TABLE (as described by Inglese J, Shamu CE and Guy RK. 2007)
SEQUENCE No. (e.g., 1, 2, 3, etc.); […] (e.g., Cells, Incubation, Reagent, etc.); VALUE; DESCRIPTION.
1; Cells; 4uL; 800 doxycycline treated cells / well in doxycycline-free media, 1536-well black, clear-bottom low base Aurora microplates.
2; Compounds; 23 nL; Kalypsis pin tool (Wako) equipped with 1536-well pin heads, 5-azacytidine positive control.
3; Incubation; 24 hr; 37C, 5% CO2; 95% relative humidity.
4; Aspiration; 1x; BioTek EL406 washer dispenser (Agilent).
5; Fixing; 3.5% paraformaldehyde, BioTek EL406 washer dispenser (Agilent).
6; Washing; 1x PBS; BioTek EL406 washer dispenser (Agilent).
7; Nuclei staining; 1:1000 dilution of Hoechst 33342 (Thermofisher), BioTek EL406 washer dispenser (Agilent).
8; Incubation; 20 min; in the dark at room temperature.
9; Washing; 2x, 1x PBS (ThermoFisher), BioTek EL406 washer dispenser (Agilent).
10; Reagent; 10 uL; 1x PBS per well, sealed with clear adhesive tape.
11; Detection; Fluorescence, Acumen eX3 laser scanning cytometer (STP Labtech), GFP filters […].
NOTES (numbers refer to sequence numbers above).
1. NCI-H358 cells expressing eGFP-tagged delta133p53alpha were grown in T75 culture flasks and treated with doxycycline for 24h, at 10 ng/ml for eGFP-D133p53a cells (N-terminal cell) and 100 ng/ml for D133p53a-eGFP cells (C-terminal cells). Cells were trypsinized, counted using a Counted 3 Automated Cell Counter (Thermo Fisher), and diluted to a concentration of 200,000 cells/ml. A Multidrop Combi Reagent Dispenser (ThermoFisher) was used to dispense 800 cells/well in […] of doxycycline-free media, into 1536-well black/clear bottom low base plates (AuroraMicroplates).
2. After plating cells, 23 nl of compound library, DMSO vehicle control or positive control (5-azacytidine) were transferred by Pin Tool (Wako). The plate map layout was the same for each plate: (column 1) non-doxycycline treated cells + DMSO vehicle control; (column 2) doxycycline treated cells + DMSO vehicle control baseline; (column 3) doxycycline treated cells + positive control 57.5 uM final concentration 5-azacytidine; (column 4) doxycycline treated cells + serial dilution of 5-azacytidine, 16-point 1:2 titration spanning 1.8 nM to […] final concentration; (columns 5-48) doxycycline treated cells + titration of library compounds.
3. Cells were incubated at 37 °C, 5 % CO2, 95% RH with breathable metal lid for 24h.
4-10. […] […]
For `C[C@]12N[C@H](Cc3ccccc31)c1ccccc12`, the Potency was “inactive”. For `CC(C)(O)[C@@H]1C2OC(=O)[C@@H]1[C@]1(O)C[C@H]3O[C@]34C(=O)O[C@H]2[C@]14C` (tested in a mixture with another compound), the Potency was “inactive”. For `C[N+](C)(C)CC#CCOC(=O)Nc1cccc(Cl)c1`, the Potency was “inactive”. In the case of `O=C1C=CC(=O)C=C1`, the Potency is reported as “inactive”. In the case of `CCCN(CCC)[C@@H]1CCc2cccc(O)c2C1`, the Potency is reported as “inactive”. For `Nc1cc2c(ncn2CCOCP(=O)(O)O)c(=O)[nH]1`, the Potency was “inactive”. With `CS(=N)(=O)CC[C@H](N)C(=O)O` (stereo not given in full) the Potency was “inactive”. For `NC(=O)COc1c(F)cc(SCCNS(=O)(=O)c2ccccc2)cc1F`, the Potency was “inactive”. `Cc1o[nH]c(=O)c1CC(N)C(=O)O` (stereo not given) was tested, and the Potency was “inactive”. `CCS(=O)(=O)Nc1cccc(C(=C2CCCCC2)c2cnc[nH]2)c1` was tested, and the Potency was “inactive”. In the case of `CC[C@@]1(O)C(=O)OCc2c1cc1n(c2=O)Cc2cc3ccccc3nc2-1`, the Potency is reported as 3.79 µM (active). For `N[C@@H](Cn1oc(=O)[nH]c1=O)C(=O)O`, the Potency was “inactive”. For `CN(N=O)c1ccc(O)c(O)c1`, the Potency was “inactive”. `CN1C2CCC1CC(OC(c1ccccc1)c1ccccc1N)C2` (stereo not given) was tested, and the Potency was “inactive”. With `CN1CCC(c2c[nH]c3ccc(O)cc23)CC1` the Potency was “inactive”. `O=C1CCCN1CC#CCN1CCCC1` was tested, and the Potency was “inactive”. For `COc1ccc(C(CN(C)C)C2(O)CCCCC2)cc1` (stereo not given), the Potency was “inactive”. `NCCc1c[nH]c2ccc(O)cc12` was tested, and the Potency was “inactive”. With `C#CCN[C@H](C)Cc1ccccc1` the Potency was “inactive”. `N=C(N)c1ccc(CS(=O)(=O)F)cc1` was tested, and the Potency was “inactive”. In the case of `c1ccc2sc(C3(N4CCCCC4)CCCCC3)cc2c1`, the Potency is reported as “inactive”. `NNC(=O)c1ccc(O)cc1` was tested, and the Potency was “inactive”. For `O=C(O)Cc1cnc[nH]1`, the Potency was “inactive”. With `CNCCc1ccc(O)c(O)c1` the Potency was “inactive”. With `O=C(O)[C@@H]1CCN1` the Potency was “inactive”. For `COc1ccc2c(c1)C13CCCCC1C(C2)N(C)CC3` (stereo not given), the Potency was “inactive”. With `C=CCN1CC[C@]23CCCCC2[C@H]1Cc1ccc(O)cc13` (stereo not given in full) the Potency was “inactive”. In the case of `NC(N)=NOCCC(N)C(=O)O` (stereo not given), the Potency is reported as “inactive”. In the case of `O=C(O)c1nn(Cc2ccc(Cl)cc2Cl)c2ccccc12`, the Potency is reported as “inactive”. In the case of `C[N+](C)(C)CC#CCN1CCCC1=O`, the Potency is reported as “inactive”. `CC(C)(C)OC(=O)NC1[C@H]2CNC[C@@H]12` (stereo not given in full) was tested, and the Potency was “inactive”. With `CC(C)NC(C)Cc1ccc(I)cc1` (stereo not given) the Potency was “inactive”. For `Cn1c(CCCC(=O)O)nc2cc(N(CCCl)CCCl)ccc21`, the Potency was “inactive”. With `CC(CCc1ccccc1)NC(C)C(O)c1ccc(O)cc1` (stereo not given) the Potency was “inactive”. For `COC(=O)N1CCN(C(=O)Cc2ccc(Cl)c(Cl)c2)C(CN2CCCC2)C1` (stereo not given), the Potency was “inactive”. `CN1CC[C@@]2(C)c3cc(O)ccc3N(C)C12` (stereo not given in full) was tested, and the Potency was “inactive”. In the case of `O=C1CC[C@@]2(O)C3Cc4ccc(O)c5c4C2(CCN3CC2CC2)[C@H]1O5` (stereo not given in full), the Potency is reported as “inactive”. For `CC[C@@H](C(N)=O)N1CCCC1=O`, the Potency was “inactive”. For `CC12NC(Cc3ccccc31)c1ccccc12` (stereo not given), the Potency was “inactive”. In the case of `Cc1ncc(CNC(=O)N(CCCl)N=O)c(N)n1`, the Potency is reported as “inactive”.
